Compound activity (PubChem)
KDM5B inhibitor: blocks human KDM5B histone demethylase activity; AID 1347165; Q9UGL1; Potency, µM (series often up to 57.7 µM), usual class: inhibitors; KDM5B demethylase, FDH-coupled NADH fluorescence (FDH is formaldehyde dehydrogenase); 2.6% of 220,000 active; active means well fitted inhibition curve with a large enough effect; further: 0% is about no effect; nearly all actives have a fitted effect of over 70% in size
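Coupled FDH/NAD⁺ fluorescence readout. KDM5BΔAP 200 nM final; compound titration, 10 min RT preincubation; substrate mix 12.5 µM H3K4me3, 25 µM 2-OG, 50 µM Fe(II), 100 µM ascorbate, 0.25 mM NAD⁺, 0.25 U/mL FDH; ΔRFU over 30 min.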
* marks the source's active call; other numbers are inactive results; i = inactive. The full list was thinned out, with hits kept by preference. Potency means the concentration at half of the fitted maximal effect.

SMILES	KDM5B inhibitor
Cn1cc(CC(=O)NC(C(N)=O)c2ccccc2)c2ccccc21 (configuration not stated)	i
CC(=O)N1CCNc2cc(-c3ccc(Oc4ccccc4)cc3)ncc2C1	i
CNC(=O)[C@@H]1CN(C(=O)CCc2ccc(OC)cc2)C[C@H]1COC	i
c1cc2nnc(C3CCC3)n2nc1N1CCCC1	i
Cc1ccc2c(CSc3nnnn3-c3ccccc3)cc(=O)oc2c1C	i
Cc1cccc(C(C)C)c1NC(=O)c1cnc2ccccc2n1	i
O=C(NCc1ccncc1)c1cc(-c2cccnc2)nc2ccccc12	i
CCCCc1ccc(NC(=S)NN2CCN(C)CC2)cc1	i
Cn1cc(NC(=O)C2CC(=O)N(c3n[nH]c4cccc(F)c34)C2)cn1 (configuration not stated)	i
CCc1nc2c(c(-c3ccc(Cl)cc3)n1)CN(C(=O)c1cccc(Cl)c1)CC2	i
COC[C@@H]1CN(Cc2ccccc2OC(C)C)C[C@H]1C(N)=O	i
COc1ccc(-c2noc([C@@H]3CCCN3C(=O)c3ccc(F)c(F)c3)n2)cc1OC	i
COc1ccc(CC(=O)NCc2nnc3ccccn23)cc1	i
CC(=O)Nc1cccc(-c2cnc3n[nH]c(-c4sccc4C)c3n2)c1	i
O=c1n(-c2ccc(F)cc2F)nc2n1CCN([S+](=O)([O-])c1cccc(C(F)(F)F)c1)C2	i
O=C1NCC2(CCN(c3nccc(CCC(F)(F)F)n3)CC2)O1	20µM*
O=C(O)C1CC(=O)N(C2CC2)C1 (configuration not stated)	i
Cc1ccc(-c2nnc3ccc(C)cc3c2C(=O)O)cc1	i
Cc1ccc(C)c(NC(=O)C(Sc2ccccc2)c2ccccc2)c1 (configuration not stated)	i
Cc1cc(C)n2ncc(C(=O)N3CCC(=O)N(CC4CC4)C(C(C)C)C3)c2n1 (configuration not stated)	32µM*
O=C(O)CCn1ncc2cc(OCC3CCN(C(=O)C4CCCC4)CC3)ccc21	i
O=C(NCc1nnc2ccc(-c3ccc(Cl)cc3)nn12)C1(c2ccccc2)CC1	20µM*
COCCNC(=O)C(NC(=O)c1cccc(OC)c1)C1CCN(C(=O)COC)CC1 (configuration not stated)	i
COc1ccc(NC(=O)c2ccc3c(c2)NC(=O)CO3)cc1	i
COC(=O)[C@@H]1Cc2c([nH]c3ccccc23)[C@H]2C[C@H](NCCNC(C)=O)C[C@@H](c3ccccc3)N21	28µM*
SMILES	KDM5B inhibitor
Cc1ccc2c(=O)cc(C(=O)N(Cc3ccccc3)Cc3ccco3)oc2c1	i
COc1cccc([S+](=O)([O-])N2CCC3(COc4ccccc4C(=O)N3)C2)c1 (configuration not stated)	32µM*
COc1ccc(C(CNC(=O)c2nn(Cc3ccccc3)c(=O)c3ccccc23)N2CCCC2)cc1 (configuration not stated)	i
COc1ccc(C(=O)Nc2ccc(-c3noc([C@@H]4CCCN4CCCc4ccccc4)n3)cn2)cc1	25µM*
COc1ccc(NS(=O)(=O)c2ccc(OCC(=O)Nc3ccc4c(c3)OCO4)c(C)c2)cc1	i
CCCCn1c(=O)[nH]c(=O)c2c1nc(CCC(=O)NCCCO)n2CC(C)C	i
COCCN1C(=O)CS(=O)(=O)C12CCN(C(=O)COc1cccc(C)c1)CC2	i
O=C(c1ccc(C(F)(F)F)cc1)N1CCCC2(C1)C(=NC1CCCC1)NC(=O)N2c1cccnc1 (configuration not stated)	i
COc1ccccc1CNC(=O)c1cc2n(n1)CC(c1ccc3c(c1)OCO3)OC2 (configuration not stated)	25µM*
Cc1ccn2c(=O)cc(CN3CC[C@@H]4[C@@H](CCC(=O)N4CCC(C)C)C3)nc2c1	28µM*
Cc1cn2nc(C(=O)Nc3ccc(C(F)(F)F)cc3)cc2c(N2CCSCC2)n1	28µM*
Cc1ccc(OCC(O)CN2CCN(c3ccc(C(F)(F)F)cn3)CC2)cc1 (configuration not stated)	i
CC(=O)c1c(OS(=O)(=O)c2ccccc2-c2ccccc2)ccc2c(C)cc(=O)oc12	i
COc1ccc(CS(=O)(=O)C(C)C(=O)N(C)Cc2ccccc2)cc1F (configuration not stated)	i
C[S+](=O)([O-])c1cccc(-c2ncc3c(n2)OCCN(Cc2ccccc2)C3=O)c1	i
Cc1ccccc1NC(=O)CSc1nc(-c2ccc(F)cc2)c2cccc(C)c2n1	i
COc1cc(OC)cc(-c2onc(C)c2C(=O)NCc2cccc(C)c2)c1	i
COc1ccccc1-c1cc(C(=O)NCc2cccnc2)nn2cccc12	i
Cc1nc2ccc(Cl)cc2cc1C(=O)N(C)CCOc1ccc(F)cc1	i
CCN(CC)CCN(CC(C)C)C(=O)c1sccc1C	i
Cc1cc(C)c(C(N)=O)c(NCc2ccc(Cl)cc2)n1	i
Cc1ccc2[nH]cc(C(C(=O)O)N3CCN(c4cccc(Cl)c4)CC3)c2c1 (configuration not stated)	i
CC(C)NC(=O)C1CCc2nnc(CNC(=O)c3ccccc3)n21 (configuration not stated)	i
COc1ccc(Cn2c(C3CCN(C(=O)c4cc(Cl)ccc4F)CC3)n[nH]c2=O)cc1	i
c1cncc(CN2CCC[C@H]2c2nc(-c3ccnc(N4CCCC4)c3)no2)c1	35µM*
O=C(CCn1ccc(=O)[nH]c1=O)N1CC[C@@H](c2ccc3c(c2)OCO3)[C@H](O)C1	i
CS(=O)(=O)c1cnc(NC2CCCC2)nc1C1CCCNC1 (configuration not stated)	i
CCn1ncc(NC(=O)Cn2ncc3cc(-c4ccc(N(C)C)cc4)ccc32)n1	14µM*
Cc1ccc(S(=O)(=O)N2CCCCC2)cc1NC(=O)CSc1nnc2ccccn12	i
